Compound activity as filed in PubChem.
D1 antag: human D1 dopamine receptor antagonism; P21728; HEK293 TREx D1 cells, calcium flux, dopamine EC80; active compounds read low; activity change, negative = inhibition, % at 10 µM; 360,000 compounds, 3.2% hits; AID 504652; in the data active = activity change below about -30%; also: % is scaled to controls: 0 for no effect and ±100 for the full control effect
Target sequence (P21728 whole entry, looked up): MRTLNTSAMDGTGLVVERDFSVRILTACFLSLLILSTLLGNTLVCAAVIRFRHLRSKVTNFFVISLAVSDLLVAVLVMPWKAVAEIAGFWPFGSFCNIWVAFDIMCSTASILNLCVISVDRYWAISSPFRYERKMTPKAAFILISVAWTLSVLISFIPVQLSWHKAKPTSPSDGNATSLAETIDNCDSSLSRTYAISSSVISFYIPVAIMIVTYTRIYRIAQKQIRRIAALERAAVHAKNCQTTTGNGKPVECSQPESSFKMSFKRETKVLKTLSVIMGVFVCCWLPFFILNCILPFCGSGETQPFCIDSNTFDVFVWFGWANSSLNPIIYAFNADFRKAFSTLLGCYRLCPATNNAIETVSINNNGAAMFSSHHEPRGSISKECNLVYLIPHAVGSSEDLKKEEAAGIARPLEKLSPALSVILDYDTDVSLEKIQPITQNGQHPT
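Cells carrying a force-coupled, tetracycline-inducible human D1 receptor report calcium flux. Each well gets a 10 s baseline, compound with 180 s monitoring, then an EC80 dopamine stimulus with a second 180 s kinetic read.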
TRPV1 PAM: potentiators of human vanilloid receptor 1 (TRPV1) | AID 540277 | potentiation, % at 8.33 µM | 320,000 compounds, 0.02% hits | TRPV1-expressing cells, Fluo-8 calcium influx, capsaicin EC20 potentiation; in the data active = potentiation above about 80%; inconclusive = between about 30% and that limit; also: 0% is about no effect
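Cells expressing TRPV1 were dye-loaded with Fluo-8 and read kinetically: 10 s baseline, 3 min after compound (agonist portion), then 2 min after EC20 capsaicin (allosteric enhancer portion). Calcium-bound dye fluorescence at 480/520 nm.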
D1 ag: activates the human D1 dopamine receptor; P21728; HEK293 T-REx D1 cells, calcium flux, agonist mode; activation, % at 2 µM; 360,000 compounds, 1% hits; in the data active = activation above about 30%; also: 0% is about no effect
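Inducible HEK293 T-REx D1 cells, force-coupled to calcium signalling, were plated at 4000 cells/well with tetracycline and held overnight at 30 C. After no-wash calcium dye loading, compound-evoked calcium rise over 180 s flagged agonists.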
D1 PAM: human D1 dopamine receptor positive modulation; P21728; HEK293 TREx D1 cells, calcium flux, dopamine EC20 potentiation; potentiation, % at 10 µM; 360,000 compounds, 0.036% hits; AID 504651; in the data active = potentiation above about 30%; also: 0% is about no effect
TRPV1 agonist: human TRPV1 agonism; Q8NER1; TRPV1-expressing cells, Fluo-8 calcium influx, agonist mode; activation, % at 8.33 µM; 320,000 compounds, 0.19% hits; in the data active = activation above about 80%; inconclusive = between about 30% and that limit; also: 0% is about no effect
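TRPV1-expressing cells were cultured overnight at 35.5C and loaded with Fluo-8 calcium dye for 40 to 90 min at room temperature. After a 10 s baseline, compound was added and calcium influx was read kinetically for 3 min (ex 480/em 520 nm).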
* hit, by the source's call; ? = inconclusive; nt = not tested or not shown; ! = not active in a repeat. Shown are actives, neighbours in structure and some others; about 4.2% of the full set was active somewhere.

SMILES	D1 antag	TRPV1 PAM	D1 ag	D1 PAM	TRPV1 agonist
CC(C)(C)NC(=O)Cn1nnc(-c2ccc(Cl)cc2)n1	10.9	7.9	1.6	-3.8	4.8
CCOC(=O)c1c(NC(=O)c2cc3ccccc3c(=O)o2)sc2c1CCC(C(C)(C)C)C2 (stereo unspecified)	7.9	nt	0.2	1.4	nt
Brc1ccc(-c2csc(/N=C/N3CCOCC3)n2)cc1	-33.4*	0.9	0.3	-10.4	3.2
Cc1ccccc1C(=O)Nc1cccc(C(=O)OCc2cc(=O)n3ccsc3n2)c1	4.7	nt	0.4	1.1	nt
CCN(CCNC(=O)C1CCCN(Cc2nc(-c3ccc(OC)cc3)oc2C)C1)c1ccccc1 (stereo unspecified)	0.4	12.0	-0.8	3.9	3.3
Cn1c(=O)[nH]c(=O)c2c1nc(Br)n2Cc1ccccc1Cl	-6.1	-14.6	2.1	0.2	-1.0
Cc1nn(C2CCS(=O)(=O)C2)c(Cl)c1/C=C/C(=O)OCC(=O)c1cc(C)n(-c2ccc(F)cc2)c1C (stereo unspecified)	-30.9*	-3.6	8.6	-6.3	-6.7
Cc1cc(C)nc(Nc2ncc(O)n2-c2ccc(Br)cc2)n1	-47.6*	18.4	9.6	-7.2	1.5
CC(C)(C)c1ccc(OCCCC(=O)N2CCOCC2)cc1	1.9	-6.3	6.4	-1.2	84.8*
Cn1c(=O)oc2cc(S(=O)(=O)N3CCC(C(=O)Nc4ccc(F)c(Cl)c4)CC3)ccc21	-52.3*	nt	3.5	-5.2	nt
CCc1ccc(NC(=O)CN2C(=O)CSc3ccc(S(=O)(=O)N(C)C)cc32)cc1	8.1	nt	2.0	4.3	nt
CCn1ccc2c(OCC(=O)Nc3ccc(C(C)=O)cc3)cccc2c1=O	nt	nt	-3.0	-0.5	nt
CNC[C@H](O)c1cccc(O)c1	-72.6*	-6.9	0.8	-5.8	2.8
CCOC(=O)c1cc(-c2ccc(F)cc2)n(CC(=O)NC2CCCCC2)c1C	3.7	nt	1.4	-0.8	nt
CCCOc1ccc(C(=O)NNC(=S)NC(=O)CC)cc1	-71.3*	-13.2	-0.5	-21.4	-0.9
Cc1nc(-c2ccc(S(=O)(=O)NCc3ccc(N(C)C)cc3)cc2)co1	19.2	nt	5.6	-3.8	nt
COc1ccc(NC(=O)NCCCN2CCN(c3cc(C)ccc3C)CC2)cc1	2.0	-14.1	-0.6	-8.6	-0.2
Cc1cc(C)c(C(=O)OCC(=O)Nc2cccc(S(=O)(=O)N3CCCCC3)c2)c(C)c1	0.3	8.9	36.9*	3.0	-1.7
O=S(=O)(NC1CCCC1)c1cccc(-c2nnc(-c3ccccc3)o2)c1	-12.1	8.6	8.6	4.3	-6.2
CCO[C@@H]1OC(C(N)=O)=C[C@H](c2ccc3c(c2)OCO3)[C@H]1CCCO	-33.9*	6.1	-5.0	2.5	-3.2
O=C(NCc1ccccc1Cl)C1CCCN1C(=O)NCc1ccccc1 (stereo unspecified)	-44.1*	4.6	1.3	-3.1	2.0
CC(=O)c1sc2nc(-c3cccs3)cc(C(F)(F)F)c2c1N	5.2	2.2	180.0*	-0.1	23.2
CC1(C)NC(=O)N(CC(O)COc2ccccc2C(=O)N2CCCCC2)C1=O (stereo unspecified)	-30.1*	-5.4	2.1	-2.0	-3.3
COc1cc(/C=C2\SC(=S)N(NC(=O)c3ccc(O)cc3)C2=O)ccc1O	-10.9	-19.5	124.2*	-7.8	?
Cc1ccc(-c2nnc(Nc3ccc4c(c3)OCO4)c3ccccc23)cc1S(=O)(=O)NCCO	-33.6*	4.1	0.7	-6.0	-1.3
SMILES	D1 antag	TRPV1 PAM	D1 ag	D1 PAM	TRPV1 agonist
CCCCC(=O)N1CCN(c2nc(-c3ccc(F)cc3)cs2)CC1	-30.5*	-9.9	2.5	-3.7	?
COc1ccc(/C(C)=N/NC(=O)c2cc(-c3cccnc3)nc3ccccc23)cc1	5.6	?	-0.6	-3.5	3.2
Cc1ccccc1Nc1nn2c(=O)c3ccc(C(=O)NCC(C)c4ccccc4)cc3nc2s1 (stereo unspecified)	-12.8	nt	4.8	-4.3	nt
Cc1cccn2c(=O)c3cc(C(=O)NCC4CCCO4)c(=N)n(C4CCCCC4)c3nc12 (stereo unspecified)	-9.4	-33.4	-2.8	-2.2	90.6*
COC(=O)c1[nH]c2cc(OC)ccc2c1NC(=O)CCN1CCN(Cc2ccc3c(c2)OCO3)CC1	-85.6*	?	0.0	12.8	1.6
Cc1cc(SCC(=O)N2CCN(C(=O)c3ccco3)CC2)c(C)cc1Br	-15.3	21.4	13.5	-6.0	12.6
CC(C)(C)c1nnc2sc(SCC(=O)NCc3ccco3)nn2c1=O	-32.5*	2.8	5.0	nt	0.4
CCC1CN(C(=O)Nc2cccc(OC)c2)c2ccccc2O1 (stereo unspecified)	-8.9	nt	19.7	-2.8	nt
CCCCC(=O)Nc1ccccc1C(=O)N1CCOCC1	-8.1	-8.6	-0.4	-5.8	-2.8
CSc1nn(CC(=O)Nc2cc(C)ccc2C)c(N)c1S(=O)(=O)c1ccccc1	-23.6	nt	1.7	1.6	nt
CC(C)(C)C(=O)Nc1nnc(SCC(=O)NCc2ccco2)s1	-25.8	1.3	2.3	-5.6	-3.6
Oc1ccc(N=Nc2ccc3c(c2)OCCO3)c2ncccc12	2.1	9.9	40.8*	7.8	0.9
Cc1cn2c(=O)cc(COC(=O)c3cccc(NC(=O)c4ccccc4C)c3)nc2s1	-59.0*	nt	3.3	-1.3	nt
O=C1NC(=O)C(c2ccccc2[N+](=O)[O-])=C1Nc1ccc(O)c(Cl)c1	-37.8*	4.6	1.2	-10.4	3.9
O=C(Nc1ccccc1)C1C(c2ccccc2)C1(Cl)Cl (stereo unspecified)	15.0	-31.2	-1.9	-4.8	83.6*
N/C(=N\S(=O)(=O)c1cc(C(F)(F)F)cc(C(F)(F)F)c1)c1ccncc1	-0.6	-6.8	4.2	0.6	3.7
Nc1[nH]c2cc([N+](=O)[O-])ccc2c1-c1ccccn1	-12.1	-5.9	65.3*	-12.2	19.7
Cn1ccc2cc(-c3ccc4ncnc(NCc5ccc6c(c5)OCO6)c4c3)ccc21	-9.3	nt	0.7	-5.5	nt
COc1ccc(Nc2nc(N)nc(CSc3nc4cc(OC)ccc4s3)n2)cc1	-19.5	nt	1.8	-6.6	nt
Cc1ccc(NC(=O)c2c(C)oc3nc(C)nc(N4CCCC4)c23)c(C)c1	2.0	nt	-0.5	-4.2	nt
O=[N+]([O-])c1cccnc1N1CCN(Cc2ccc3c(c2)OCO3)CC1	-36.6*	13.9	4.1	-11.1	-2.0
O=C(/C=C/c1ccccc1)NC(N1CCOCC1)C(Cl)(Cl)Cl (stereo unspecified)	-33.5*	-9.6	0.3	-3.1	22.4
CCCCCN1C=CC=C/C1=C\C=C(C#N)C#N	1.6	-11.2	71.2*	3.9	26.9
CCOc1nc(C)cc(C)c1S(=O)(=O)c1cccc(Cl)c1	-49.5*	10.7	30.5*	-3.5	0.8
Cc1cc(C)n2cc(CSCC(=O)O)nc2n1	-35.1*	-10.2	0.4	-6.2	-0.3
Cc1cccc(C(=O)Nc2ccc(C(=O)N/N=C/c3ccc(C)o3)cc2)c1	-47.5*	3.3	6.6	-9.1	0.0
O=C1c2cccc3c(O)ccc(c23)C(=O)N1Cc1ccccc1	48.2	-7.0	365.6*	18.2	?
CCOc1ccc(-c2nnc3ccc(SCC(=O)Nc4nc5ccc(C)cc5s4)nn23)cc1	-42.9*	?	0.9	-15.3	1.9
Cn1c2cc(Br)sc2c2cnn(Cc3c(F)cccc3F)c(=O)c21	0.2	nt	3.7	12.2	nt
Oc1ccc2[nH]ccc2c1	-30.4*	-1.2	2.7	-4.2	0.4
